Compound activity (PubChem BioAssay)
Shown are actives, neighbours in structure and some others; about 6.1% of the full set was active somewhere.
DRD3 antagonist: antagonists of human D3 dopamine receptor. P35462. actives 2.5% (n = 360,000). max response, negative = inhibition, %. D3R cells, DiscoveRx beta-arrestin luminescence, antagonist mode; active compounds read low; in the data active means max response below about -50%; inconclusive means no clear call, values can overlap the other calls; further: on the % scale 0 is the no-effect control and ±100 the full control effect
Target sequence (P35462 whole entry, looked up): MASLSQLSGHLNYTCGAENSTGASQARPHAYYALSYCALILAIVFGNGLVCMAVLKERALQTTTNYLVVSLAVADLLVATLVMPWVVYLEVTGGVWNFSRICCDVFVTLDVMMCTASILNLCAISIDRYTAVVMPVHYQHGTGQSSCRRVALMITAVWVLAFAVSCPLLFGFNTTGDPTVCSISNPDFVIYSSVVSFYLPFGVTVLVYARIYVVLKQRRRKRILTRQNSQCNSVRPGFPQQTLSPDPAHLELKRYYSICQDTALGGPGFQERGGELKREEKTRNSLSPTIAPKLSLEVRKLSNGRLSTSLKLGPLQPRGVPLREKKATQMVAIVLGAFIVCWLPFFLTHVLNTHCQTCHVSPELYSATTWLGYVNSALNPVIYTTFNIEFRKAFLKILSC
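Cells expressing the human receptor were seeded at 1500 cells/well, incubated overnight at 37 degrees C in 5% CO2, then exposed to library compounds with dopamine controls for 90 minutes at 37 degrees C before luminescent detection.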
DRD3 agonist: D3 dopamine receptor (human) agonism; P35462; D3R DiscoveRx beta-arrestin cells, luminescence, 90 min; max activation, %; actives 0.58% (n = 410,000); AID 652048; in the data active means max activation above about 30%; further: 0% is about no effect
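Cells at 1500/well, incubated overnight, then treated with pinned compounds (dopamine as control) for 90 min at 37 degrees C. DiscoveRx reagent added for 30 - 60 minutes at room temperature; luminescence read.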
D1 antagonist: human D1 dopamine receptor antagonism. actives 3.2% (n = 360,000). HEK293 TREx D1 cells, calcium flux, dopamine EC80; active compounds read low. activity change, negative = inhibition, % at 10 µM; in the data active means activity change below about -30%; further: on the % scale 0 is the no-effect control and ±100 the full control effect
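Allosteric or orthosteric antagonism assessed as attenuation of the calcium response to EC80 dopamine, added 180 s after compound, in induced HEK293 Trex D1 cells loaded with no-wash calcium dye.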
D1 potentiator: human D1 dopamine receptor positive modulation. P21728. HEK293 TREx D1 cells, calcium flux, dopamine EC20 potentiation. potentiation, % at 10 µM. actives 0.036% (n = 360,000); in the data active means potentiation above about 30%; further: 0% is about no effect
D1 agonist: human D1 receptor agonism; P21728; actives 1% (n = 360,000); HEK293 T-REx D1 cells, calcium flux, agonist mode; activation, % at 2 µM; in the data active means activation above about 30%; further: 0% is about no effect
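Agonism was scored from calcium flux recorded over 180 s (1 read/s) after pintool compound addition, following a 10-cycle baseline. Cells were inducible force-coupled HEK293 TREx D1, plated overnight at 30 C and loaded with no-wash calcium dye.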
* = called active by the depositor.

`Cc1ccc2nc(-c3ccc(CN4CCC(n5c(=O)[nH]c6ccccc65)CC4)cc3)c(-c3ccccc3)nc2c1` gave DRD3 antagonist -27.6 and DRD3 agonist -12.9.
O.O.O.O=C([O-])C(O)C(O)C(=O)[O-].O=C([O-])C(O)C(O)C(=O)[O-].[K+].[K+].[Sb].[Sb] (stereo not given) was read as DRD3 agonist -10.6.
O=C(COC(=O)Cc1ccccc1)NC12CC3CC(CC(C3)C1)C2 was read as DRD3 antagonist 17.8, DRD3 agonist 12.0, D1 antagonist 10.2, D1 potentiator 0.3 and D1 agonist -0.8.
Screening CN(C)c1ccc(CN2CC=C(c3ccc(F)cc3)CC2)cc1 returned DRD3 antagonist -87.7*, DRD3 agonist -60.2, D1 antagonist -20.2, D1 potentiator -5.5 and D1 agonist 4.6.
For Cc1cccc(N2C(=O)/C(=C/N3CCN(C(=O)c4ccco4)CC3)C(=O)NC2=S)c1 the results were DRD3 antagonist 23.7, DRD3 agonist -7.6, D1 antagonist 2.6, D1 potentiator -4.2 and D1 agonist 1.7.
Screening CC12CCCCC1=[N+]([O-])CN2O (stereo not given) returned DRD3 antagonist -61.9*, DRD3 agonist 0.5, D1 antagonist -0.1, D1 potentiator 1.6 and D1 agonist 2.4.
`C[C@@H]1[C@@H]2Cc3ccc(O)cc3[C@@]1(C)CCN2CCc1ccccc1` gave DRD3 agonist -22.6.
Screening N#Cc1cc2c(nc1SCC(=O)Nc1ccc(Cl)c(C(F)(F)F)c1)C1CCN2CC1 returned DRD3 agonist -9.2, D1 antagonist -10.8, D1 potentiator -3.8 and D1 agonist 4.4.
`COc1cc(C)c(CN2CC=C(c3ccc(F)cc3)CC2)cc1C` gave DRD3 antagonist -75.9*, DRD3 agonist -10.1, D1 antagonist -5.9, D1 potentiator -8.9 and D1 agonist 1.4.
Screening COc1ccccc1CN1CCCCC1c1cccnc1 (stereo not given) returned DRD3 antagonist -8.6, DRD3 agonist 32.9*, D1 antagonist 11.5, D1 potentiator -2.6 and D1 agonist -0.9.
`CC(C)[C@H]1C(=O)N2CCC[C@H]2[C@]2(O)O[C@](NC(=O)[C@@H]3C=C4c5cccc6[nH]cc(c56)C[C@H]4N(C)C3)(C(C)C)C(=O)N12` gave DRD3 antagonist 0.0, DRD3 agonist 10.1, D1 antagonist -33.5*, D1 potentiator -4.9 and D1 agonist 3.7.
Screening Fc1ccc(Cn2nnnc2C(c2ccc(Cl)cc2)N2CC=C(c3ccc(F)cc3)CC2)cc1 (stereo not given) returned DRD3 antagonist -15.2, DRD3 agonist -4.3, D1 antagonist -7.9, D1 potentiator 16.4 and D1 agonist 3.2.
For N#Cc1cc2c(nc1SCC(=O)Nc1ccc(C(F)(F)F)cc1)C1CCN2CC1 the results were DRD3 agonist 4.0, D1 antagonist 17.0, D1 potentiator -3.9 and D1 agonist 3.1.
Screening O=C(c1cc(F)ccc1F)C1CCCN(CCCc2ccccc2)C1 (stereo not given) returned DRD3 antagonist -73.8*, DRD3 agonist -15.3, D1 antagonist -2.1, D1 potentiator -0.8 and D1 agonist 0.1.
`CC(=O)Nc1cc(C(=O)N2CCC3(CC2)OCCO3)ccc1S(=O)(=O)c1ccc(Cl)cc1` gave DRD3 antagonist 13.2, DRD3 agonist -0.5, D1 antagonist -87.2*, D1 potentiator -2.5 and D1 agonist 2.0.
Screening COc1cc(CN2CC=C(c3ccc(F)cc3)CC2)cc(OC)c1 returned DRD3 antagonist -87.5*, DRD3 agonist -23.8, D1 antagonist 3.3, D1 potentiator -4.0 and D1 agonist 1.9.
`c1ccc(C(OCCN2CCNCC2)c2ccccc2)cc1` gave DRD3 antagonist -67.8*, DRD3 agonist -0.7, D1 antagonist 9.0, D1 potentiator -1.4 and D1 agonist 5.7.
For CCCCc1nc2ccccc2c(=O)n1-c1cccc(OC)c1 the results were DRD3 agonist -12.1, D1 antagonist 4.9, D1 potentiator -1.6 and D1 agonist 5.9.
`CCCN(CCC)C1CCc2cccc(O)c2C1` (stereo not given) gave DRD3 antagonist -12.7 and DRD3 agonist 6.0.
`Nc1c(C(=O)Nc2ccc(Cl)c(C(F)(F)F)c2)sc2nc3c(cc12)N1CCC3CC1` gave DRD3 agonist 1.2, D1 antagonist -1.8, D1 potentiator -2.1 and D1 agonist -1.1.
Screening Cc1ccc(CN2C3CCCC2CC(NC(=O)Nc2cccc(F)c2)C3)cc1 (stereo not given) returned DRD3 antagonist -99.1*, DRD3 agonist -17.1, D1 antagonist -41.6*, D1 potentiator -6.5 and D1 agonist 30.2*.
For CCOP(=O)(OCC)C(NS(=O)(=O)c1ccccc1)C(Cl)(Cl)Cl (stereo not given) the results were DRD3 antagonist -0.5, DRD3 agonist -2.9, D1 antagonist -32.8*, D1 potentiator -0.6 and D1 agonist 0.8.
Screening C/C1=C\[C@@H](C)C/C=C/[C@H]2[C@@H]3O[C@]3(C)[C@@H](C)[C@H]3[C@H](Cc4c[nH]c5ccccc45)NC(=O)[C@]32C(=O)/C=C/C(=O)[C@@H]1O returned DRD3 antagonist -51.0*, DRD3 agonist -46.3, D1 antagonist 9.7, D1 potentiator 4.1 and D1 agonist -3.4.
For CSc1ncc(CN2CCCC(C(=O)c3ccccc3SC)C2)cn1 (stereo not given) the results were DRD3 antagonist -18.9, DRD3 agonist -17.2, D1 antagonist -13.5, D1 potentiator -3.5 and D1 agonist 1.3.
Screening O=C(NCC1=C(c2cccc3ccccc23)C[C@@H]2CC[C@H]1N2Cc1ccco1)c1cccs1 returned DRD3 antagonist -50.6* and DRD3 agonist -13.3.
Cc1cc(-n2c(/C=C/c3ccc(Br)s3)nc3ccccc3c2=O)ccc1Br was read as DRD3 agonist 1.4, D1 antagonist 11.6, D1 potentiator -2.0 and D1 agonist -3.8.
Clc1cccc(N2CCNCC2)c1 was read as DRD3 antagonist -76.4*, DRD3 agonist -76.5, D1 antagonist -5.7, D1 potentiator -9.7 and D1 agonist 3.4.
O=c1[nH]c2ccccc2n1CCCN1CCC(n2c(=O)[nH]c3cc(Cl)ccc32)CC1 was read as DRD3 antagonist -102.7* and DRD3 agonist -89.8.
Screening CC1OC(C)OC(C)O1 (stereo not given) returned DRD3 agonist 9.7.
Screening c1cc2c(c(N3CCNCC3)c1)OCCO2 returned DRD3 agonist -23.8.
For O=C(Cc1c(Cl)cccc1Cl)N1CCN(Cc2ccccc2)CC1 the results were DRD3 antagonist -50.8*, DRD3 agonist -19.5, D1 antagonist 24.1 and D1 agonist 18.4.
Screening C[CH2][Hg][S]c1ccccc1C(=O)O returned DRD3 antagonist -64.2* and DRD3 agonist -41.4.
